# PubChem BioAssay (EPA / NIEHS)
# Records with an inconclusive call do not appear. Activity calls are given as the source filed them. The calls were made as follows, unless noted: active = hit-call score of the fitted dose curve at least 0.9, where 1 is the maximum; inconclusive = response in the unintended direction; inactive = score below 0.9.
# Tests used:
# [1] = molecular target: human Retinoid X Receptor beta (RXRb), RXRB (gene 6257) (UniProt P28702); experiment: ATG_RXRb_TRANS: Attagene TRANS-FACTORIAL HepG2 Assay for human Retinoid X Receptor beta (RXRb) (AID 2283013)
# Chain of human Retinoid X Receptor beta (RXRb), RXRB (gene 6257) (P28702 whole entry, looked up, the tested form may be a part): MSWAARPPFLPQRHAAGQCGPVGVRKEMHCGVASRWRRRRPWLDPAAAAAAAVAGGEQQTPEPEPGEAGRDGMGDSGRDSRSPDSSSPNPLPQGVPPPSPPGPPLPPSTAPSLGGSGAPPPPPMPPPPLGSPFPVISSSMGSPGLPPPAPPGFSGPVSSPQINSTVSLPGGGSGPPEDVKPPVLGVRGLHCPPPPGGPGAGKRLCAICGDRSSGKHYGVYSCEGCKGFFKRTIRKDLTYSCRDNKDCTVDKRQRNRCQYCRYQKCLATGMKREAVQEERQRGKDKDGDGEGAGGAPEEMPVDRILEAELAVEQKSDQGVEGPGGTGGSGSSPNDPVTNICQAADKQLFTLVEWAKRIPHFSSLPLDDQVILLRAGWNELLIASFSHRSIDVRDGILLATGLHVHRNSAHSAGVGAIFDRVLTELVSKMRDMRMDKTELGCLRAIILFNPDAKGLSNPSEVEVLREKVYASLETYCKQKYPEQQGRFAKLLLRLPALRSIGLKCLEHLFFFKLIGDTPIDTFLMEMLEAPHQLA
# Method in brief: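 HepG2 cells were transiently transfected with multiplexed GAL4-UAS reporters and a chimeric RXRb-Gal4 construct, then exposed for 24 h. Reporter mRNA was quantified by RT-PCR, FAM labeling, HpaI digestion and capillary electrophoresis; gain of signal was scored against DMSO.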
# [2] = molecular target: human Thyroid Receptor alpha (THRa1), THRA (gene 7067) (UniProt P10827); experiment: ATG_THRa1_TRANS: Attagene TRANS-FACTORIAL HepG2 Assay for human Thyroid Receptor alpha (THRa1) (AID 2283014)
# Chain of human Thyroid Receptor alpha (THRa1), THRA (gene 7067) (P10827 whole entry, looked up, the tested form may be a part): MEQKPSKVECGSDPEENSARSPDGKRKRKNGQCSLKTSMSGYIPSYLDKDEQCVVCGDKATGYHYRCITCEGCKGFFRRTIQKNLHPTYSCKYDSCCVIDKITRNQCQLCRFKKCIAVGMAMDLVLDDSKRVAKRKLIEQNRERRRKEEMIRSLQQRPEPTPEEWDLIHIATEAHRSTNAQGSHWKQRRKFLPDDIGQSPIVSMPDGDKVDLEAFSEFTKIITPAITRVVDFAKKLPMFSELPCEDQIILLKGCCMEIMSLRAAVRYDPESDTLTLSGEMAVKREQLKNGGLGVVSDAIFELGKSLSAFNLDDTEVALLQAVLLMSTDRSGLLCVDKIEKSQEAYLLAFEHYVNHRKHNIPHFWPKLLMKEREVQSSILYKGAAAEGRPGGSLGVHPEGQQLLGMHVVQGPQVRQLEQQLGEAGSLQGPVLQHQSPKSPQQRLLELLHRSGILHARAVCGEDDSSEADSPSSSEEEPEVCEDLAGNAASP
# Method in brief: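 Reporter transcript induction, read by capillary electrophoresis of 6-FAM-labelled RT-PCR products, reflects activity of a transfected THRa1-Gal4 fusion in HepG2 liver cells. Cells were dosed for 24 h; activity was fitted in the positive direction against DMSO.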
# [3] = molecular target: Retinoic acid receptor RXR-alpha (Homo sapiens) (UniProt P19793); experiment: ATG_RXRa_TRANS: Attagene TRANS-FACTORIAL HepG2 Assay for human Retinoid X Receptor alpha (RXRa) (AID 2283012)
# Chain of Retinoic acid receptor RXR-alpha (Homo sapiens) (P19793 whole entry, looked up, the tested form may be a part): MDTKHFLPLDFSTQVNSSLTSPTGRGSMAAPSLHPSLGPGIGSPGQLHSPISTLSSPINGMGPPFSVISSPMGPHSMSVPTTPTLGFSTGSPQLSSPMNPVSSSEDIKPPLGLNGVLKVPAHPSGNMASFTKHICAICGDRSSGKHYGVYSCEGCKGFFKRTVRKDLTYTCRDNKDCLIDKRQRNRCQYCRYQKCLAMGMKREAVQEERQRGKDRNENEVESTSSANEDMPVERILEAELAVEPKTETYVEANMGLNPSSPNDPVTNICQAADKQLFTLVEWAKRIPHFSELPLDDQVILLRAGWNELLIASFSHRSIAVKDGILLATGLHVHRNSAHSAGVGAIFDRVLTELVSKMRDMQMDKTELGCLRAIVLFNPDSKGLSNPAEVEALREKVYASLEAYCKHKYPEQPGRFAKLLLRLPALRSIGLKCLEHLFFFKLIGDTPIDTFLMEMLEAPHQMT
# Method in brief: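 HepG2 cells transiently transfected with GAL4-UAS reporter units and chimeric RXRa-Gal4 protein, treated 24 h. Reporter mRNA measured by RT-PCR, fluorescent labelling, HpaI digestion and capillary electrophoresis. Induction fitted against DMSO.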
# [4] = read-out: E-selectin (Homo sapiens) (UniProt P16581); experiment: BSK_3C_Eselectin: BioMAP Diversity Plus: 3C Assay for Eselectin Biomarker Activity (AID 2283015; active = hit-call score of the fitted dose curve at least 0.9, where 1 is the maximum; inactive = score below 0.9;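 as to outcome: cell surface E-selectin protein quantified by ELISA 24 h after dosing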); settings: primary human endothelial cells (HUVEC); actives raise or lower the signal
# Method in brief: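 ELISA read-out of E-selectin on endothelial monolayers after 24 h chemical treatment. Human umbilical vein primary cells served as the system, with DMSO defining baseline activity for bidirectional fitting.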
# [5] = read-out: Interleukin-1 alpha (IL1a), IL1A (gene 3552); experiment: BSK_BE3C_IL1a: BioMAP Diversity Plus: BE3C Assay for Interleukin-1 alpha (IL1a) Biomarker Activity (AID 2283016; active = hit-call score of the fitted dose curve at least 0.9, where 1 is the maximum; inactive = score below 0.9); settings: primary human bronchial epithelial cells; actives raise or lower the signal
# Method in brief: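 Human primary bronchial epithelial cells, 24 h chemical exposure; IL-1a quantified by ELISA, fitted bidirectionally against DMSO. Cytotoxicity assessed in parallel by SRB total-protein staining at the time of measurement.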
# [6] = read-out: Monocyte Chemoattractant Protein-1 (MCP1), CCL2 (gene 6347); experiment: BSK_3C_MCP1: BioMAP Diversity Plus: 3C Assay for Monocyte Chemoattractant Protein-1 (MCP1) Biomarker Activity (AID 2283017; active = hit-call score of the fitted dose curve at least 0.9, where 1 is the maximum; inactive = score below 0.9); settings: primary human endothelial cells (HUVEC); actives raise or lower the signal
# Method in brief: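 ELISA read-out of MCP-1 from human umbilical vein endothelial cell cultures harvested 24 h post-dosing. Gain or loss of signal was fitted relative to DMSO.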
# [7] = read-out: Human Leukocyte Antigen - DR isotype (HLADR), HLA-DRA (gene 3122); experiment: BSK_3C_HLADR: BioMAP Diversity Plus: 3C Assay for Human Leukocyte Antigen - DR isotype (HLADR) Biomarker Activity (AID 2283019; active = hit-call score of the fitted dose curve at least 0.9, where 1 is the maximum; inactive = score below 0.9;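 as to outcome: ELISA of cell-surface HLA-DR on HUVEC 24 h after dosing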); settings: primary human endothelial cells (HUVEC); actives raise or lower the signal
# Method in brief: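 ELISA readout of surface HLA-DR on human umbilical vein endothelium, taken 24 h after chemical treatment. Gain- and loss-of-signal were both fitted relative to DMSO.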
# [8] = read-out: Monocyte Chemoattractant Protein-1 (MCP1), CCL2 (gene 6347); experiment: BSK_4H_MCP1: BioMAP Diversity Plus: 4H Assay for Monocyte Chemoattractant Protein-1 (MCP1) Biomarker Activity (AID 2283018; active = hit-call score of the fitted dose curve at least 0.9, where 1 is the maximum; inactive = score below 0.9); settings: primary human endothelial cells (HUVEC); actives raise or lower the signal
# Method in brief: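 Human umbilical vein endothelial cells (4H system) exposed to chemicals for 24 h in 96-well format. MCP-1 measured by ELISA; bidirectional fitting against DMSO, with SRB total-protein staining in parallel cultures for cytotoxicity.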
# Chain of E-selectin (Homo sapiens) (P16581 whole entry, looked up): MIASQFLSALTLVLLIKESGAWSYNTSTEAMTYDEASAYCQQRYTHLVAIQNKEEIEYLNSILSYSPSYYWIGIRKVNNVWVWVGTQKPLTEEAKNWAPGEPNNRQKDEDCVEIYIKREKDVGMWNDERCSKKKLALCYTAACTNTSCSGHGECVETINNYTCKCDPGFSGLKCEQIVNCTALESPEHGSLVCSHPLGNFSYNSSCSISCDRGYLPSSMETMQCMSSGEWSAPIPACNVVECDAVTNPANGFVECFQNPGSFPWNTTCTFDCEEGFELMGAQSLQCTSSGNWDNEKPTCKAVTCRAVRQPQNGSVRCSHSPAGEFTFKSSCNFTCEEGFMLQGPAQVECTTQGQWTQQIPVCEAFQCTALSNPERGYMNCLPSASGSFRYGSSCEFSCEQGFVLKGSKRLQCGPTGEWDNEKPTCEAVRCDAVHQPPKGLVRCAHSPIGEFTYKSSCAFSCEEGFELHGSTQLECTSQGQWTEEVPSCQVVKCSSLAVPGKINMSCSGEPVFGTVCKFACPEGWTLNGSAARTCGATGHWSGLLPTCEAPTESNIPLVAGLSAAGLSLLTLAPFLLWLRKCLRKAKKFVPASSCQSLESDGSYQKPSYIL
smiles,measurement,setting,value
O=C(Oc1ccccc1)c1ccccc1O,outcome,[1],inactive
same,outcome,[2],inactive
C=C[Si](OCCOC)(OCCOC)OCCOC,outcome,[3],inactive
same,outcome,[2],inactive
CCCCCOC(=O)CCCCC,outcome,[2],inactive
O=C(Oc1ccccc1)c1ccccc1C(=O)Oc1ccccc1,outcome,[4],inactive
same,outcome,[5],inactive
same,outcome,[6],inactive
same,AC50,[7],20 µM (active)
COc1ccc(-c2coc3cc(O)cc(O)c3c2=O)cc1,outcome,[3],inactive
same,outcome,[2],inactive
O=C(O)C1CCC(C(=O)O)CC1 (stereo not drawn),outcome,[1],inactive
c1ccc2sc(SSN3CCOCC3)nc2c1,outcome,[1],inactive
same,outcome,[2],inactive
same,AC50,[4],11.8 µM (active)
same,outcome,[5],inactive
same,AC50,[6],14.2 µM (active)
same,AC50,[8],4.41 µM (active)
same,AC50,[7],5.37 µM (active)
CCc1occc(=O)c1O,outcome,[3],inactive
same,outcome,[2],inactive
CCOB(OCC)OCC,outcome,[1],inactive
same,outcome,[2],inactive
CCCC/C=C/C=C\C=O,outcome,[3],inactive
same,outcome,[2],inactive
Nc1ccc(C(=O)OCCCOC(=O)c2ccc(N)cc2)cc1,outcome,[2],inactive
CC1=CCC(C(C)C)C=C1 (stereo not drawn),outcome,[1],inactive
Oc1c(Cl)cc(Cl)c(Cl)c1Cl,outcome,[3],inactive
same,outcome,[2],inactive
same,AC50,[4],27.7 µM (active)
same,AC50,[5],29.2 µM (active)
same,AC50,[8],27.9 µM (active)
same,AC50,[7],25 µM (active)
CCOC(=O)OC(=O)OCC,outcome,[3],inactive
same,outcome,[2],inactive
CO[Si](C)(C)OC,outcome,[2],inactive
C1CCSC1,outcome,[1],inactive
same,outcome,[2],inactive
Cc1noc(NS(=O)(=O)c2ccc(N)cc2)c1C,outcome,[3],inactive
same,outcome,[2],inactive
CCN1CCCC1=O,outcome,[3],inactive
same,outcome,[2],inactive
CCC(C)N (stereo not drawn),outcome,[1],inactive
Oc1ccccc1Cc1ccccc1O,outcome,[1],inactive
same,outcome,[2],inactive
same,outcome,[4],inactive
same,outcome,[5],inactive
same,outcome,[7],inactive
CCc1cccc(CC)c1,outcome,[1],inactive
CCCCC1C(=O)N(c2ccccc2)N(c2ccccc2)C1=O,outcome,[3],inactive
same,outcome,[4],inactive
same,outcome,[5],inactive
same,outcome,[7],inactive
